Results: the supplement of paper PMC13380429

Test system: Vero E6 infected with SARS-CoV-2
Assay: inhibition of SARS-CoV-2 cytopathic effect; higher = more antiviral protection, active = above 15
Settings: 48 h

Measured: inhibition of SARS-CoV-2 cytopathic effect

CCNC(=O)CC[C@H](N)C(=O)O [L-theanine]
inactive: 1 nM -2.94% | 8.33 nM -3.55% | 100 nM -3.29% | 833.33 nM -0.63% | 10000 nM -0.81%

COc1ccc(Cl)c(Nc2nc3ccccc3nc2NS(=O)(=O)c2cccc(NC(=O)C(C)(C)N)c2)c1 [pilaralisib]
inactive: 1 nM 0.3% | 8.33 nM 0.48% | 100 nM 1.1% | 833.33 nM 0.71% | 10000 nM -1.82%

CC1(C)S[C@@H]2[C@H](NC(=O)Cc3ccccc3)C(=O)N2[C@H]1C(=O)O [benzylpenicillin]
inactive: 1 nM -3.59% | 8.33 nM -1.58% | 100 nM -1.25% | 833.33 nM -1% | 10000 nM -2.39%

Cc1ccc(C23CNCC2C3)cc1 (stereo not given) [bicifadine]
inactive: 1 nM 0.67% | 8.33 nM -0.49% | 100 nM 0.91% | 833.33 nM -1.53% | 10000 nM -0.3%

Cc1ccccc1C(=O)Nc1ccc(C(=O)N2CCCC(N(C)C)c3ccccc32)cc1 (stereo not given) [mozavaptan]
inactive: 1 nM 0.68% | 8.33 nM 1.45% | 100 nM 3.31% | 833.33 nM -0.56% | 10000 nM -5.53%

Cc1ccc(-c2nc3ccc(C)cn3c2CC(=O)N(C)C)cc1
inactive: 1 nM 0.77% | 8.33 nM 1.21% | 100 nM 0.45% | 833.33 nM 1.14% | 10000 nM -2.98%

Cc1cc(-c2ccccc2)nnc1NCCN1CCOCC1 [minaprine]
inactive: 1 nM 0.27% | 8.33 nM 0.75% | 100 nM -0.02% | 833.33 nM 1.16% | 10000 nM 1.01%

Cc1c(N)cccc1Cn1ccc(OCCc2cccs2)cc1=O
inactive: 1 nM -0.22% | 8.33 nM 0.73% | 100 nM 1.31% | 833.33 nM 0.66% | 10000 nM -2.07%

C=CCNc1nc(NCC=C)nc(N2CCN(C(c3ccc(F)cc3)c3ccc(F)cc3)CC2)n1 [almitrine]
inactive: 1 nM -6.44% | 8.33 nM -3.95% | 100 nM -7.43% | 833.33 nM -4.59% | 10000 nM -8.59%

N[C@@H](CSC(c1ccccc1)(c1ccccc1)c1ccccc1)C(=O)O [S-trityl-L-cysteine]
inactive: 1 nM -0.89% | 8.33 nM -0.64% | 100 nM -2.17% | 833.33 nM -0.68% | 10000 nM -1.72%

O=C1c2cccc(O)c2C(=O)c2c(O)cc(CO)cc21 [aloe-emodin]
inactive: 1 nM -3.13% | 8.33 nM -0.39% | 100 nM -0.52% | 833.33 nM -3% | 10000 nM -2.43%

CNC(=O)Oc1ccccc1OC(C)C [propoxur]
inactive: 1 nM 2.55% | 8.33 nM 4.24% | 100 nM 3.02% | 833.33 nM 2.09% | 10000 nM 2.81%

NC(=O)c1cn(Cc2c(F)cccc2F)nn1 [rufinamide]
inactive: 1 nM 2.25% | 8.33 nM 1% | 100 nM 2.89% | 833.33 nM 1.75% | 10000 nM 3.51%

O=c1cc(-c2ccccc2)oc2cc(O)cc(O)c12 [chrysin]
inactive: 1 nM -1.5% | 8.33 nM 0.24% | 100 nM -1.23% | 833.33 nM -7.18% | 10000 nM -3.61%

O=C(NCC(=O)N1CC[C@H](N[C@H]2CC[C@@](O)(c3ccc(-c4ncccn4)cn3)CC2)C1)c1cccc(C(F)(F)F)c1
inactive: 1 nM -4.52% | 8.33 nM -2.69% | 100 nM 1.06% | 833.33 nM -0.75% | 10000 nM -0.61%

O=C(O)c1ccccc1 [benzoic-acid]
inactive: 1 nM 0.45% | 8.33 nM -0.31% | 100 nM -1.57% | 833.33 nM -0.13% | 10000 nM -0.09%

CCC[C@@H]1C[C@@H](C(=O)N[C@@H]([C@H]2O[C@H](SC)[C@H](OP(=O)(O)O)[C@@H](O)[C@H]2O)[C@H](C)Cl)N(C)C1 [Clindamycin phosphate]
inactive: 1 nM 2.18% | 8.33 nM -1.74% | 100 nM 2.16% | 833.33 nM 1.59% | 10000 nM 0.27%

c1ccc(N2CCN(CCCOc3ccc4c(c3)OCO4)CC2)cc1
inactive: 1 nM -0.84% | 8.33 nM -2.11% | 100 nM -4.95% | 833.33 nM -3.5% | 10000 nM -4.64%

O=C(Nc1ccc(C(=O)O)c(O)c1)c1ccccc1 [benzoylpas]
inactive: 1 nM 0.82% | 8.33 nM -2.28% | 100 nM 0.45% | 833.33 nM -0.08% | 10000 nM -0.85%

FCc1ccc(OCCOc2ccc(Cl)cc2Cl)c(Cl)n1
inactive: 1 nM 2.16% | 8.33 nM 2.42% | 100 nM 2.11% | 833.33 nM 1.12% | 10000 nM 1.65%
